BAZ2B inh: inhibitors of human BAZ2B bromodomain | AlphaScreen BAZ2B-H3K14Ac peptide displacement | 360,000 compounds, 4.4% hits | Potency, µM (top dose mostly 114 µM), for the others: at the highest dose activity change, negative = inhibition, usual class: inhibitors | Q9UIF8; further: on the % scale 0 is the no-effect control and ±100 the full control effect; nearly all actives have a fitted effect of over 60% in size
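Compounds, titrated to a top concentration of 110 uM, were incubated 30 min at room temperature with preformed BAZ2B/acetyl-K14 H3 peptide complex (50 nM each). Proximity signal was measured by AlphaScreen after 20 min with beads.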
L3MBTL1 block: inhibitors of human L3MBTL1; Q9Y468; AlphaScreen L3MBTL1–H3K9me1 peptide binding; Potency, µM (series often up to 57.1 µM), without a hit: at the top dose activity, negative = inhibition, actives largely listed as inhibitors; 230,000 compounds, 0.66% hits; AID 485360; further: on the % scale 0 is the no-effect control and ±100 the full control effect; nearly all actives have a fitted effect of over 60% in size
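AlphaScreen proximity signal between nickel-chelate acceptor and streptavidin donor beads (final 10 ug/mL) reports binding of 50 nM L3MBTL1 to 75 nM biotin-H3 K9me1 peptide; complex incubated with compounds 30 min at room temperature; cefsulodin titration as control.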
Sfp PPTase inh: blocks B. subtilis Sfp PPTase activity | Q9F4F7 | Biochemical Sfp PPTase activity, qHTS | Potency, µM, for inactives: largest response in the series, negative = inhibition, hits mostly inhibitors | 310,000 compounds, 3.5% hits | AID 1490;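 further: the enzyme is Sfp with the accession as filed and its product quenches rhodamine fluorescence; 0% = enzyme reaction without inhibitor and -100% = no enzyme wells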
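Step 1, compound plus 15 nM Sfp-PPTase, 15 min, room temperature. Step 2, add rhodamine-CoA (5 uM) and BHQ-2-YbbR (12.5 uM). Step 3, read 525/598 nm fluorescence at 0 and 30 min.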
HP1b binding inh: inhibitors of HP1-beta chromodomain binding to methylated histone tails. P83916. AlphaScreen HP1-beta / biotin-H3K9me3 peptide binding. 390,000 compounds, 0.56% hits. Potency, µM (top dose mostly 114 µM), for inactives: at the highest dose activity change, negative = inhibition, hits mostly inhibitors. AID 540317; further: nearly all actives have a fitted effect of over 70% in size
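HP1-beta protein (50 nM final) preincubated 30 min at room temperature with biotinylated H3(1-18)K9me3 peptide (50 nM) in PBS pH 7.4, 0.01% Tween-20, then compound added for 30 min. AlphaScreen streptavidin donor/nickel chelate acceptor beads (10 ug/mL final), 30 min dark, luminescence read.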
G9a block: G9a (human) methyltransferase inhibition; Q96KQ7; G9a H3K9 monomethylation, AlphaScreen, 2 h; Potency, µM (top dose mostly 102 µM), inactives show at the highest dose activity, negative = inhibition, most hits filed as inhibitors; 350,000 compounds, 8.8% hits; AID 504332; further: on the % scale 0 is the no-effect control and ±100 the full control effect; nearly all actives have a fitted effect of over 75% in size
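Readings reflect AlphaScreen signal from monomethyl-H3K9 antibody detection. HMT at 20 nM; substrate b-H3K9 500 nM; cofactor SAM 20 uM; 2 h RT reaction; compounds tested as titrations in qHTS with 15 min preincubation.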
JMJD2A Tudor inh: inhibitors of human JMJD2A Tudor domain | 390,000 compounds, 4.4% hits | O75164 | AlphaScreen JMJD2A-Tudor / H3K4me3 peptide binding | Potency, µM (series often up to 114 µM), for the others: at the highest dose activity change, negative = inhibition, usual class: inhibitors | AID 504339; further: on the % scale 0 is the no-effect control and ±100 the full control effect; nearly all actives have a fitted effect of over 50% in size
Target sequence (O75164 whole entry, looked up, the tested form may be a part): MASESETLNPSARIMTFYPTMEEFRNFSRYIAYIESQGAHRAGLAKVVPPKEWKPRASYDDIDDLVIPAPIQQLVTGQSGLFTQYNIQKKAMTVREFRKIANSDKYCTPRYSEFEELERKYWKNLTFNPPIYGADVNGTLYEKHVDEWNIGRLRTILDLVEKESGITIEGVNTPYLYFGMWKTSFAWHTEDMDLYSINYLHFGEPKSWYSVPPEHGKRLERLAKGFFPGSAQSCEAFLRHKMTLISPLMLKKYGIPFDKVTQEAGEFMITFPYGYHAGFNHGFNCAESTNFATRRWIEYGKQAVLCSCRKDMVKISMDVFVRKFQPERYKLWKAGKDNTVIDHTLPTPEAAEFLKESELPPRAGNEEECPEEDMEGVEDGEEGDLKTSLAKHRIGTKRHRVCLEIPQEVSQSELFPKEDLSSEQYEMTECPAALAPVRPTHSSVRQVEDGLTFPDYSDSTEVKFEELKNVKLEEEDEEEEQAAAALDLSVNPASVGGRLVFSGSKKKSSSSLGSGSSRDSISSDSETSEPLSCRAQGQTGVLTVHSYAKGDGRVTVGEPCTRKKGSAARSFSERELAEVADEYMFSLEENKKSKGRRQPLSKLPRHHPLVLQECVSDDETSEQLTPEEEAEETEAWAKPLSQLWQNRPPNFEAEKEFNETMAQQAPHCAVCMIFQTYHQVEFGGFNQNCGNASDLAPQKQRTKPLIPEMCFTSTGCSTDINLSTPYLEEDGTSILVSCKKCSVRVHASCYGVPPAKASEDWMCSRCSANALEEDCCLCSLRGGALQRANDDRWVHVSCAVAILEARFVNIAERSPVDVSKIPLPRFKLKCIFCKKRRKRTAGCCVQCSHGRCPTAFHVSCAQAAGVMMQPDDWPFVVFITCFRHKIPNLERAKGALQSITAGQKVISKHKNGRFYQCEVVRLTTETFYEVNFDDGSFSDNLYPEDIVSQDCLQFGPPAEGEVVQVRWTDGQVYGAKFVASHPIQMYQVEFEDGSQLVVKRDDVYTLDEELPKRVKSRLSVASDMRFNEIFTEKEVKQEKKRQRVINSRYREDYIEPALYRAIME
* hit, by the source's call; ? = inconclusive; nt = no result given; ! = not active in a repeat; [ ] = dose if it differs, or a comment. Most compounds without a hit are left out; they make up all but 12% or so of the library. The call rests on the fitted dose curve; in most records, active means well fitted curve in the direction sought with a large enough effect; inconclusive means small, poorly fitted or top-dose-only effect, or another doubt; inactive means no such curve, though single readings can be large; an effect the other way counts as inactive or inconclusive. Potency means the concentration at half of the fitted maximal effect.

SMILES | BAZ2B inh | L3MBTL1 block | Sfp PPTase inh | HP1b binding inh | G9a block | JMJD2A Tudor inh
CN(C)/N=N/c1nc[nH]c1C(N)=O | nt | nt | -11% | nt | -29%[2.33 µM] | nt
CC(Sc1n[nH]c(=O)[nH]c1=O)C(=O)OCc1ccccc1 (centres undefined) | 10% | nt | 79µM* | 27% | ? | -11%
CC(C)CCN(C(=O)C1CSC2(C)CCC(=O)N12)c1c(N)n(Cc2ccccc2)c(=O)[nH]c1=O (centres undefined) | ? | 2% | nt | 5% | 28µM* | -19%
CC(NC1CCCC1)C(=O)Nc1ccccc1-c1ccccc1 (centres undefined) | 79µM* | -2% | -16% | ? | ? | 2µM*
COCCn1c(SCCCc2ccccc2)nc2c1c(=O)[nH]c(=O)n2C | 9% | -6% | -20% | -11% | 50µM* | -2%
Cc1cc(C(=O)Nc2nnc(C3CCCCC3)s2)no1 | -6% | nt | -10% | 36% | -22%[59 µM] | -14%
NC(=O)C[C@H]1NC(=O)[C@H](CCC(=O)O)NC(=O)c2cc([N+](=O)[O-])cc(I)c2NCCC[C@@H](C(N)=O)NC1=O | ? | -4% | 2% | 41% | 45µM* | -19%
COc1ccc(NC(=O)CCC(=O)Nc2nnc(C3CCCCC3)s2)c(OC)c1 | -11% | nt | ? | 27% | 71µM* | -10%
COC(=O)c1ccc(C)c(NC(=O)CCc2ccc(OC)c(OC)c2)c1 | -5% | 0% | 7% | 17% | 50µM* | -21%
CC(C)CCn1c(O)c(N=Nc2ccccn2)c2ccccc21 | -1% | -6% | -16% | 64% | 32%[59 µM] | -9%
CC(CNC(=O)C1CCN(Cc2cc3ccccc3n2Cc2ccccc2)CC1)c1ccccc1 (centres undefined) | -19% | nt | nt | 26% | -5%[59 µM] | -13%
Cc1ccc(C(=O)Oc2oc(-c3ccco3)nc2C=Nc2ccccc2)cc1 | -5%[57.1 µM] | 0% | 45µM* | nt | 28µM* | nt
C=CCC(C)(NCc1ccccc1)c1ccco1 (centres undefined) | 50µM* | 4% | -5% | ? | 13µM* | 2µM*
Cc1cccc(-n2c(Cc3ccccc3)n[nH]c2=S)c1 | -20% | 1% | 7% | 2% | 22µM* | 32µM*
CC1CCCC(NC(=O)COC(=O)Cc2cn3ccsc3n2)C1C (centres undefined) | 2% | -4% | -13% | 9% | 50µM* | -21%
O=C(Cc1ccc(Br)cc1)NC1CCCc2ccccc21 (centres undefined) | -1% | nt | 13% | 27% | 9% | -2%
O=C(O)CCc1nn2c3ccccc3n(CC(=O)O)c2nc1=O | 2% | 18% | -2% | 22% | 50µM* | -1%
O=C(Nc1cc(F)ccc1F)N1CCC(CN2CCCC2)CC1 | 5% | nt | nt | 39% | -10%[59 µM] | 3%
CCCCCCCn1c(NC(=O)CC)nc2ccccc21 | 7% | 4% | -21% | 44% | 23% | -5%
O=C(CCCCCn1c(=O)c2sccc2n(Cc2ccc(Cl)cc2)c1=O)NCc1ccc2c(c1)OCO2 | -36% | nt | nt | 52% | -1%[59 µM] | -8%
Cc1cccc(-n2c(SCC(N)=O)nnc2-c2ccccn2)c1C | 18µM* | ? | 10% | 13% | -37% | 79µM*
CNC(=S)N/N=C/c1cc(C)n(-c2ccc(Cl)c(Cl)c2)c1C | 35µM* | -23% | -8% | ? | 45µM* | ?
O=C1N=C2SCCN2C(=O)C1Cc1ccc(Cl)cc1 (centres undefined) | nt | nt | 18% | nt | -36%[12.7 µM] | nt
C/C=C/c1ccc(OC(C)[C@@H](O)c2ccc(O)c(OC)c2)c(OC)c1 (some centres undefined) | nt | nt | -10% | nt | nt | nt
Cc1cc(C(=O)OC(C(=O)Nc2cccc(C(F)(F)F)c2)c2ccccc2)c(C)o1 (centres undefined) | 1% | 11% | 24% | 35% | -2% | -9%
SMILES | BAZ2B inh | L3MBTL1 block | Sfp PPTase inh | HP1b binding inh | G9a block | JMJD2A Tudor inh
CCCCCCCCCCCC(=O)N(CCO)CCO | nt | nt | -4% | nt | -4%[12.7 µM] | nt
COCCn1c(=NC(=O)c2ccc3c(c2)OCCO3)sc2cc(C(=O)OC)ccc21 | 1% | nt | nt | 26%[57 µM] | 6%[59 µM] | 2%
Cc1cc(C)c(C#N)c(Sc2ccccc2N)n1 | -23% | 6% | -83% | 42% | 7.9µM* | -14%
COc1cc(NC(=O)c2cc([N+](=O)[O-])ccc2NC(=O)CNCc2ccccn2)cc(OC)c1 | ? | nt | -14% | 6% | 0% | 79µM*
O=C(c1cnccn1)N1CCC[C@@]2(CCN(c3cccc(-c4ccccc4)c3)C2)C1 | nt | nt | -26% | nt | 0%[12.7 µM] | nt
CC(=O)c1c(N2CCN(c3ccccc3)CC2)nc(=S)n(-c2ccccc2)c1C | -19% | -4% | 79µM* | 0% | -33%[59 µM] | -32%
COc1ccccc1N1CCN(C(=O)c2ccccc2SCC(=O)N2CCCC2)CC1 | 13% | 1% | nt | 35% | 79µM* | -19%
CCOC(=O)c1ccccc1NC(=O)Cn1cc(C(=O)c2cccc(OC)c2)c(=O)c2ccc(C)nc21 | 0% | nt | nt | 24% | -49%[59 µM] | -25%
CC(OC(=O)c1cc(O)c2ccccc2c1O)C(=O)Nc1ccc(C(N)=O)cc1 (centres undefined) | ? | -22% | nt | ? | 7.1µM* | ?
Cn1nnnc1Sc1ncnc2scc(Br)c12 | nt | 5% | nt | 47% | nt | 5%
CCCC(=O)Nc1ccc2c(c1)nc(CN1CCN(C(=O)OCC)CC1)n2C(C)C | -36% | nt | nt | 41% | -19%[59 µM] | -13%
COc1cccc(NC(=O)C(OC(=O)c2cnc(C)cn2)c2ccccc2)c1 (centres undefined) | 7% | -2% | nt | 4% | 45µM* | -19%
COc1cccc(C(=O)Nc2cccc(-c3cn4c(C)csc4n3)c2)c1OC | ? | nt | nt | 0%[57 µM] | -3%[59 µM] | ?
COc1ccc(N=Cc2c(O)ccc3ccccc23)cc1 | -20% | -5% | ? | 82% | 0.79µM* | 35%
c1ccc(-c2nn3c(Cn4nnc5ccccc54)nnc3s2)cc1 | 1% | -1% | -100% | ? | 3.2µM* | ?
Cc1ccc(C(=O)Nc2c(-c3ccccc3)nc3ccccn23)cc1C | -5% | nt | nt | 9% | -10%[59 µM] | -21%
COCCn1c(=O)[nH]c2cc(C(=O)Nc3cc(OC)c(OC)c(OC)c3)ccc2c1=O | -3% | nt | 8% | -21% | 19% | -16%
CCn1c(CSc2nc3ccccc3s2)n[nH]c1=S | -24% | nt | 1% | -7% | 2.8µM* | 11µM*
C=C(C)CSc1nc2sc3c(c2c(=O)n1-c1ccccc1)CCC(C)C3 (centres undefined) | 0% | nt | nt | 31% | 0%[59 µM] | -3%
CC(/C=C/c1ccco1)=N\NC(=O)CNc1ccc2ccccc2c1 | 35µM* | 35µM* | -6% | -20% | 5.6µM* | ?
COc1cc(-c2n[nH]c(=S)n2-c2ccccc2C(F)(F)F)cc(OC)c1OC | -16% | 1% | -18% | 8% | 3.5µM* | ?
C/C(=N\NC(=S)NC1CCCCC1)c1ccc(O)cc1 | ? | -24% | 79µM* | ? | 35µM* | ?
CCCCCCCCCCCCCc1ccco1 | nt | nt | -1% | nt | nt | nt

Screening data deposited in PubChem by National Center for Advancing Translational Sciences (NCATS).
